Source: PubChem BioAssay (NCATS)
Activity calls are given as the source filed them. The call rests on the fitted dose curve; in most records, active means well fitted activation curve with a large enough effect; inconclusive means small, poorly fitted or top-dose-only effect; inactive means flat fitted curve, though single readings scatter.

Assay: Cellular Toxicity (caspase-3) SK-N-SH (AID 661);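 further: 0% = DMSO basal and 100% = 10 µM staurosporine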
Conditions: SK-N-SH caspase-3 activation, qHTS, DMSO as zero, staurosporine as full; series mostly up to 91.7 µM; caspase-3 activation: at the top concentration
Source text: NIH Chemical Genomics Center [NCGC]
NIH Molecular Libraries Screening Centers Network [MLSCN]
National Institutes of Environmental Health Sciences [NIEHS]
National Toxicology Program [NTP]
We have developed a 1536-well cell-based assay for quantitative high throughput screening (qHTS) against a number of cell lines to determine in vitro caspase 3/7 activity of small molecules. This particular assay uses the SK-N-SH cell line which is derived from human neuroblastoma.
NCGC Assay Protocol Summary:
The Caspase-Glo 3/7 assay (Promega) is a homogeneous method to measure caspase-3 and caspase-7 activities in cultured cells. The quantitation of caspase 3/7 activity is based on the cleavage of a peptide-aminoluciferin substrate. After caspase cleaves the substrate the free aminoluciferin is liberated and serves as the substrate of luciferase, which generates the light. The luminescent signal is proportional to amount of caspase 3/7 activity present.
Using the Caspase-Glo 3/7 assay, the amount of caspase 3/7 activity was measured in the SK-N-SH cell line with complete culture medium following compound treatment for 16 hours. The assay was performed in opaque white 1536-well plates. In the screen, tamoxifen and staurosporine were used as positive controls. Library compounds were measured for their ability to cause the activation of caspase 3/7 in the cell line, as reflected by an increase in luminescence signal, in a concentration-dependent manner. Data were normalized to the controls for basal activity (DMSO only) and 100% stimulation (10 uM staurosporine). AC50 values were determined from concentration-response data modeled with the standard Hill equation.
qHTS protocol for caspase 3/7 assay in SK-N-SH cells
[Step] [Parameter] [Value] [Description]
1. Reagent; 5 uL; 1500 SK-N-SH cells/well
2. Time; 5 hr; 37 °C incubation
4. Controls; 23 nL; Tamoxifen 0.23 uM to 100 uM & staurosporine 1.4 pM to 100 uM
5. Time; 16 hr; 37 °C incubation
6. Reagent; 5 uL; Caspase-Glo 3/7 reagent
7. Time; 1 hr; Room Temperature
8. Detection; Luminescence; Viewlux plate reader
Keywords: caspase 3/7, apoptosis, SK-N-SH cell line, luminescence, NTPHTS, NTPHTS_NCGC, NIEHS, EPA, DSSTox, MLSMR, MLSCN, NIH Roadmap, qHTS, NCGC

Compound | caspase-3 activation | outcome
CCCCOC(=O)c1ccc(O)cc1 | -0.906% (inactive) | 
NCCNCCNCCNCCN | 0.0319% (inactive) | 
CCCCCCCCCCCCOS(=O)(=O)O |  | inactive
C[C@]12C[C@H](O)[C@H]3[C@@H](CCC4=CC(=O)CC[C@@]43C)[C@@H]1CC[C@@H]2C(=O)CO | -0.341% (inactive) | 
NCCNCCNCCN | 0.178% (inactive) | 
[Cl][In]([Cl])[Cl] | -0.255% (inactive) | 
O=C1c2c(O)cccc2Cc2cccc(O)c21 | -0.678% (inactive) | 
O=C1O[C@H]([C@@H](O)CO)C(O)=C1O | 0.937% (inactive) | 
CN(C)CCC=C1c2ccccc2CCc2ccccc21 | 12.8% (inactive) | 
CC12CCC(CC1)C(C)(C)O2 | -0.889% (inactive) | 
Cc1cc2nc3c(=O)[nH]c(=O)nc-3n(C[C@H](O)[C@H](O)[C@H](O)CO)c2cc1C | -1.52% (inactive) | 
CC1(C)[C@@H]2CC[C@@]1(C)C(=O)C2 | -0.586% (inactive) | 
Cc1cc(CC(=O)O)n(C)c1C(=O)c1ccc(Cl)cc1 | -0.361% (inactive) | 
Nc1ccc(S(=O)(=O)Nc2nccs2)cc1 | 0.114% (inactive) | 
COc1ccccc1O |  | inactive
NC(=O)N/N=C/c1ccc([N+](=O)[O-])o1 | -1.77% (inactive) | 
NC(=O)c1ncn([C@@H]2O[C@H](CO)[C@@H](O)[C@H]2O)n1 | -1.3% (inactive) | 
Oc1cccc(O)c1 | 10.7% (inactive) | 
COC(=O)C1=C(C)NC(C)=C(C(=O)OC)C1c1ccccc1[N+](=O)[O-] | 4.52% (inactive) | 
